# From paper PMC7862700, “An all-to-all approach to the identification of sequence-specific readers for epigenetic DNA modifications on cytosine”
# Assays:
# Test in all cases: DAPPL (digital affinity profiling via proximity ligation, sequencing); 10 mM Tris-HCl pH 7.5, 50 mM NaCl, 1 mM DTT, 4% glycerol, room temperature, 30 min; GST-TFs on glutathione beads, 16-mer random dsDNA library, 0.1% formaldehyde crosslink after washing; high values mean tight binding
# FLI1 = biological target: T1, FLI1 (Homo sapiens, UniProt Q01543 1-452); details: protein: recombinant; tags: N-terminal GST; dsDNA, one strand shown
# T1 sequence: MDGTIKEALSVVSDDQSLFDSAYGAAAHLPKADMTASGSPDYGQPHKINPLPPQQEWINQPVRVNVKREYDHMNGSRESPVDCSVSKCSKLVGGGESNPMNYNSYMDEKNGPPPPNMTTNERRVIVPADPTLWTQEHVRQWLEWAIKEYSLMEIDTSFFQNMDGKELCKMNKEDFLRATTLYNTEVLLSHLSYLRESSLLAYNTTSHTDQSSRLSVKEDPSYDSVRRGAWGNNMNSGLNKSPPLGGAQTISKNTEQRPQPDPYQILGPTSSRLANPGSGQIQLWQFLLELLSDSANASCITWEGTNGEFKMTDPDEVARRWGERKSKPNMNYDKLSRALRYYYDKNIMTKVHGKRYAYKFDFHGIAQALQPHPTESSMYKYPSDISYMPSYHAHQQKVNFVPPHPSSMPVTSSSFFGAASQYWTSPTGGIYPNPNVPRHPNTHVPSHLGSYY
# In short: (§1)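 The binding signal reported is, for every hexamer, its read frequency for a factor over its read frequency for the tag-only sample. Reads came from pools of yeast-expressed, GST-fused human transcription factors on glutathione beads, barcoded with DNA and mixed with that sample, which were incubated with 200 nmole of a random double-stranded 16-mer DNA library in Tris/NaCl/DTT/glycerol buffer at room temperature for 30 min. After washing, the pools were crosslinked with 0.1% formaldehyde, proximity-ligated with BsaI/T4 ligase for 1 h at 37 °C, PCR-amplified and sequenced on an Illumina NextSeq500.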
# ELK1 = biological target: T2, ELK1 (Homo sapiens, UniProt P19419 1-428); details: protein: recombinant; tags: N-terminal GST; dsDNA, one strand shown
# T2 sequence: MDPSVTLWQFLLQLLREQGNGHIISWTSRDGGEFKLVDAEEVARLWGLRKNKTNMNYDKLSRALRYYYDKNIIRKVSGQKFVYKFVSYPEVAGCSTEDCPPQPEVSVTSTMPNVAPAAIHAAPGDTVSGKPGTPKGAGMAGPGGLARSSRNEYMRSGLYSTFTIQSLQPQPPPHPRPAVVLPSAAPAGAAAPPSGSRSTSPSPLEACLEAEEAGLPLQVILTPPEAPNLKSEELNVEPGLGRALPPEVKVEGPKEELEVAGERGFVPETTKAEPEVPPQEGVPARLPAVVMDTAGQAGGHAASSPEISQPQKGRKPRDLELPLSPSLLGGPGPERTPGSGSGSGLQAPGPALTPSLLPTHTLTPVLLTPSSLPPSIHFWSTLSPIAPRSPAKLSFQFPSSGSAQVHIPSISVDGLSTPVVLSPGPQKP
# In short: as §1
# GABPA = biological target: T3, GABPA (Homo sapiens, UniProt Q06546 1-454); details: protein: recombinant; tags: N-terminal GST; dsDNA, one strand shown
# T3 sequence: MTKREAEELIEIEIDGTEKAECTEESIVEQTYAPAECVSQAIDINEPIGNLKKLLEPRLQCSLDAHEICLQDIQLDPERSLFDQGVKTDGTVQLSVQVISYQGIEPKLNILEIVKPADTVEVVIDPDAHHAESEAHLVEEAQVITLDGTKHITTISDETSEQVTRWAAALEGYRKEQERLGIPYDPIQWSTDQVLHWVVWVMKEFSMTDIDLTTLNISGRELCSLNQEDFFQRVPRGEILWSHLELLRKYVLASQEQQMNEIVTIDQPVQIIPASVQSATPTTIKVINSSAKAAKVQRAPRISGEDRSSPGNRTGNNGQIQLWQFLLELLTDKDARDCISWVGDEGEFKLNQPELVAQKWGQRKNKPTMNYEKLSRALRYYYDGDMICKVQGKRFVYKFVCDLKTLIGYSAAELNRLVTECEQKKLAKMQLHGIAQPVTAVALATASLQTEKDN
# In short: as §1
# ERG = biological target: T4, ERG (Homo sapiens, UniProt P11308 1-479); details: protein: recombinant; tags: N-terminal GST; dsDNA, one strand shown
# T4 sequence: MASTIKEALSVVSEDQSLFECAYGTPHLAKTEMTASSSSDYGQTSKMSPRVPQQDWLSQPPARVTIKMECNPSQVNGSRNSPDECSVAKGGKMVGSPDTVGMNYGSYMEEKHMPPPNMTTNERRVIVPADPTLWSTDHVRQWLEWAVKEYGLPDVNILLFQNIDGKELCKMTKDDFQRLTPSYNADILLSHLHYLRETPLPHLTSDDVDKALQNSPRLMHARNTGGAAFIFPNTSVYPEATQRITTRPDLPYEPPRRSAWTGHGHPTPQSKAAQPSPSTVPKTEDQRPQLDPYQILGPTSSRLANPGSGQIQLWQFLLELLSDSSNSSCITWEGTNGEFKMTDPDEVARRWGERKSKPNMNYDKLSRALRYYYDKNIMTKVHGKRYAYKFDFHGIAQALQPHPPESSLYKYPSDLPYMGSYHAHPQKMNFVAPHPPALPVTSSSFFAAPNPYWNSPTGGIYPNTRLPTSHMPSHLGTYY
# In short: as §1
# ELF1 = ELF1 (Homo sapiens, UniProt P32519 1-619); details: protein: recombinant; tags: N-terminal GST; dsDNA, one strand shown
# In short: as §1
# EHF = biological target: T5, EHF (Homo sapiens, UniProt Q9NZC4 1-300); details: protein: recombinant; tags: N-terminal GST; dsDNA, one strand shown
# T5 sequence: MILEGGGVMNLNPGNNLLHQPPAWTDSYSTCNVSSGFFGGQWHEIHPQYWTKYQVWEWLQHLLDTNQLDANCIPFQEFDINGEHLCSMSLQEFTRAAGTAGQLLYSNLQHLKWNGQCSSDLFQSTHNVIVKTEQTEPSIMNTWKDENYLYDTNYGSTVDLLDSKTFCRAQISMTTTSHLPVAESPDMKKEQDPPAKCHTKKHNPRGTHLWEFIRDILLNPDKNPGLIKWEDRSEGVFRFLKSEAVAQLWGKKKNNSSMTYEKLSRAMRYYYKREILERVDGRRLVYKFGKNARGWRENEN
# In short: as §1
# SPI1 = SPI1 (Homo sapiens, UniProt P17947 1-270); details: protein: recombinant; tags: N-terminal GST; dsDNA, one strand shown
# In short: as §1
# SPIB = SPIB (Homo sapiens, UniProt Q01892 1-262); details: protein: recombinant; tags: N-terminal GST; dsDNA, one strand shown
# In short: as §1
# ELK3 = biological target: T6, ELK3 (Homo sapiens, UniProt P41970 1-407); details: protein: recombinant; tags: N-terminal GST; dsDNA, one strand shown
# T6 sequence: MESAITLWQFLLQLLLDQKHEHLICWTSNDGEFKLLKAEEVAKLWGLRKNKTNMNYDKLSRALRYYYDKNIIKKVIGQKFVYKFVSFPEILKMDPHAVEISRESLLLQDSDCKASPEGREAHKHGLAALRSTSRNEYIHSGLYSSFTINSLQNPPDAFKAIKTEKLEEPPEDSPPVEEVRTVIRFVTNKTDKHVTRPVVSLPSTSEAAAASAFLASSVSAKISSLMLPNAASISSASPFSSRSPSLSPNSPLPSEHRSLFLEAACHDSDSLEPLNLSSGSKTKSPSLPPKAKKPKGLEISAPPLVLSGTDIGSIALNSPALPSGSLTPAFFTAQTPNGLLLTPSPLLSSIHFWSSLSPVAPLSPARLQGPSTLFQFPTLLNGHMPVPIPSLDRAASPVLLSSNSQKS
# In short: as §1
# FEV = biological target: T7, FEV (Homo sapiens, UniProt Q99581 1-238); details: protein: recombinant; tags: N-terminal GST; dsDNA, one strand shown
# T7 sequence: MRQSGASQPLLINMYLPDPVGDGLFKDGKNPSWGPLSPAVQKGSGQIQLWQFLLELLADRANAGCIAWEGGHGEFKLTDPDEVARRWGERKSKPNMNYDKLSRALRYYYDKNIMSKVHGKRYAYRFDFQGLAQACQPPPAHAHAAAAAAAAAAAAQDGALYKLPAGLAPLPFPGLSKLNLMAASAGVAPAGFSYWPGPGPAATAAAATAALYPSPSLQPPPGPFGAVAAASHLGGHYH
# In short: as §1
# ETV5 = ETV5 (Homo sapiens, UniProt P41161 1-510); details: protein: recombinant; tags: N-terminal GST; dsDNA, one strand shown
# In short: as §1
# HSF1 = HSF1 (Homo sapiens, UniProt Q00613 1-529); details: protein: recombinant; tags: N-terminal GST; chain copies: 3; dsDNA, one strand shown
# In short: as §1
# SPIC = biological target: T8, SPIC (Homo sapiens, UniProt Q8N5J4 1-248); details: protein: recombinant; tags: N-terminal GST; dsDNA, one strand shown
# T8 sequence: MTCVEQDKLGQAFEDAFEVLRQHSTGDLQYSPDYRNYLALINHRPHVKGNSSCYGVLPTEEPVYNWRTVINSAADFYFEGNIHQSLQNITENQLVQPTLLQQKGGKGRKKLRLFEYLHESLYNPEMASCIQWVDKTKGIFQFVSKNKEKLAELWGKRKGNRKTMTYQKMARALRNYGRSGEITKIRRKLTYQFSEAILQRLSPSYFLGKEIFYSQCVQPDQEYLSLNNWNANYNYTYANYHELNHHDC
# In short: as §1
# ELF4 = ELF4 (Homo sapiens, UniProt Q99607 1-663); details: protein: recombinant; tags: N-terminal GST; dsDNA, one strand shown
# In short: as §1
# ELK4 = biological target: T9, ELK4 (Homo sapiens, UniProt P28324-2 1-405); details: protein: recombinant; tags: N-terminal GST; dsDNA, one strand shown
# T9 sequence: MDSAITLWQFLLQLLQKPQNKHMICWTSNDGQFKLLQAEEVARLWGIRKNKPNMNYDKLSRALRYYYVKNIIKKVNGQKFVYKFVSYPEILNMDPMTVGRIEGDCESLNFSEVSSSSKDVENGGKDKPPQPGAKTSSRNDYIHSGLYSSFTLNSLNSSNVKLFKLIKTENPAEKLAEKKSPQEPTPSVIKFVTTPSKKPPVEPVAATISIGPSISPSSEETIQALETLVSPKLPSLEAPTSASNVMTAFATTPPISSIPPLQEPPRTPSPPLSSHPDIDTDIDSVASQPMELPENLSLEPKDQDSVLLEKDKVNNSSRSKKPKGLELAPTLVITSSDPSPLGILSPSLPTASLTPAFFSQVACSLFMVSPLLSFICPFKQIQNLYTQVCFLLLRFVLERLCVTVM
# In short: as §1
# ETV2 = biological target: T10, ETV2 (Homo sapiens, UniProt O00321 1-342); details: protein: recombinant; tags: N-terminal GST; dsDNA, one strand shown
# T10 sequence: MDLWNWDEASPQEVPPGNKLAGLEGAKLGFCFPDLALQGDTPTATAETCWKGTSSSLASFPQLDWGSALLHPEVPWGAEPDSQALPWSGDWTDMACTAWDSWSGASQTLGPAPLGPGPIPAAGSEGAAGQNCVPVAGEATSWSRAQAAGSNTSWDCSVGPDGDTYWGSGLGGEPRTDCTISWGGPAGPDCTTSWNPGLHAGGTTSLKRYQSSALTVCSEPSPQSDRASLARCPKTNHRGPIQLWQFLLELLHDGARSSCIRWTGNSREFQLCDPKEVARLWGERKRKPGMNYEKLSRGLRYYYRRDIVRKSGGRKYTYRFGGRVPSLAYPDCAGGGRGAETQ
# In short: as §1
# ELF3 = biological target: T11, ELF3 (Homo sapiens, UniProt P78545 1-371); details: protein: recombinant; tags: N-terminal GST; dsDNA, one strand shown
# T11 sequence: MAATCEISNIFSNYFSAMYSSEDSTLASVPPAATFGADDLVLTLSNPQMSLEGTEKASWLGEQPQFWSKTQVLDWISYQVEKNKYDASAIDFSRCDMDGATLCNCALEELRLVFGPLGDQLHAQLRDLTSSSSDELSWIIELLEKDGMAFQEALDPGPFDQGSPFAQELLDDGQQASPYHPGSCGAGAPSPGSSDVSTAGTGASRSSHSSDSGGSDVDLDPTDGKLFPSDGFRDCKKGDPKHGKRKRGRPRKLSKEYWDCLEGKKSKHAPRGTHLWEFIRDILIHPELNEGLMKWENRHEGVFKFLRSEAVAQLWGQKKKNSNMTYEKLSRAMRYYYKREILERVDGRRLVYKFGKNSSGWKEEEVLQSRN
# In short: as §1
# CRX = CRX (Homo sapiens, UniProt O43186 1-299); details: protein: recombinant; tags: N-terminal GST; dsDNA, one strand shown
# In short: as §1
# ETV1 = ETV1 (Homo sapiens, UniProt P50549 1-477); details: protein: recombinant; tags: N-terminal GST; dsDNA, one strand shown
# In short: as §1
# Sequence of ETV5 (P41161 whole entry): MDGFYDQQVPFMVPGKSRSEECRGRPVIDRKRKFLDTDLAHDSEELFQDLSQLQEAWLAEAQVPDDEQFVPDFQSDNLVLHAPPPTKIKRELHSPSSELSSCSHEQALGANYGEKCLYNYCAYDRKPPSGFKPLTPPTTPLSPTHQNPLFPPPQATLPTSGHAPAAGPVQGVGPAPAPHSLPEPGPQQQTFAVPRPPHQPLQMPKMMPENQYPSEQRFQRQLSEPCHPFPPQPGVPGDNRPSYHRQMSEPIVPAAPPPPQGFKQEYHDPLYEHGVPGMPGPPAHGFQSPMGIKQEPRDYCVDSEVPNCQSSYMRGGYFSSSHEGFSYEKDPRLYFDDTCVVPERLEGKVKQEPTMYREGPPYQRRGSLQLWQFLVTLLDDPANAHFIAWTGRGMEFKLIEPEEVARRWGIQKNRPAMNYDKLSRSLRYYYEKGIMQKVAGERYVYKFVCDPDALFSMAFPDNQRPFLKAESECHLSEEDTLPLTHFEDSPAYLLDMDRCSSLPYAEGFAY
# Sequence of CRX (O43186 whole entry): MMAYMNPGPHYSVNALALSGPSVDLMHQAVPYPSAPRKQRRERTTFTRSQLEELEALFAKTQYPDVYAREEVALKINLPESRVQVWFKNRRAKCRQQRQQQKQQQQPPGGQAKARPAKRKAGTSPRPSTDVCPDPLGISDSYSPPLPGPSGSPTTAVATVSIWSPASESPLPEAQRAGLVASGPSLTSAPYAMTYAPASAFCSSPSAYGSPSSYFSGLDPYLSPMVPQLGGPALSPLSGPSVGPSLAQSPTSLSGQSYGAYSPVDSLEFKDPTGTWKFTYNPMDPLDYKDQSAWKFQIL
# Sequence of SPIB (Q01892 whole entry): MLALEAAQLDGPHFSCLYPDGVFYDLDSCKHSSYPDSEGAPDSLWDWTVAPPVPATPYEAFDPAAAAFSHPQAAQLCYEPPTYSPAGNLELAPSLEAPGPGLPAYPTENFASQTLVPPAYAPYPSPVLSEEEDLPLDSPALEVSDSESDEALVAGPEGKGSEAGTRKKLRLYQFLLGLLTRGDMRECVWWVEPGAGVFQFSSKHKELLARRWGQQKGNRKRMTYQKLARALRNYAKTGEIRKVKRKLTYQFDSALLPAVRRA
# Sequence of ELF4 (Q99607 whole entry): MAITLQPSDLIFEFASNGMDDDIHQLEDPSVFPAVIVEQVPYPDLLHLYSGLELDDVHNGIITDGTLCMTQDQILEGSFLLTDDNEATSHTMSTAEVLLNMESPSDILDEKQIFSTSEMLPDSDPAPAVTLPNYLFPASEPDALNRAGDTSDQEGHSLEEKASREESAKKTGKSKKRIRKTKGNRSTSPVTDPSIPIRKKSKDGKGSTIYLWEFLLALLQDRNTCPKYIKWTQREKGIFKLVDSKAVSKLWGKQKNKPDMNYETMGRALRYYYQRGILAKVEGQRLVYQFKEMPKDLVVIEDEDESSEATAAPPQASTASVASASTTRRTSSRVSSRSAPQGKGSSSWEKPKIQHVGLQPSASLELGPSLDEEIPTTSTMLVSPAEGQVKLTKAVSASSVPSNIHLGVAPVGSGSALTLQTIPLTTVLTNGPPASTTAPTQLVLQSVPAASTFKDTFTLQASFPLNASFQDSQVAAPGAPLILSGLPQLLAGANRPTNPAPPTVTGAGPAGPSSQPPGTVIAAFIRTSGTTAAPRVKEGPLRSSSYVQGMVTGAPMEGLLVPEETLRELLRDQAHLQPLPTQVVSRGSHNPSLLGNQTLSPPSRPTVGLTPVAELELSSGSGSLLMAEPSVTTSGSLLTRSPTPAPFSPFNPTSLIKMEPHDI
# Sequence of ELF1 (P32519 whole entry): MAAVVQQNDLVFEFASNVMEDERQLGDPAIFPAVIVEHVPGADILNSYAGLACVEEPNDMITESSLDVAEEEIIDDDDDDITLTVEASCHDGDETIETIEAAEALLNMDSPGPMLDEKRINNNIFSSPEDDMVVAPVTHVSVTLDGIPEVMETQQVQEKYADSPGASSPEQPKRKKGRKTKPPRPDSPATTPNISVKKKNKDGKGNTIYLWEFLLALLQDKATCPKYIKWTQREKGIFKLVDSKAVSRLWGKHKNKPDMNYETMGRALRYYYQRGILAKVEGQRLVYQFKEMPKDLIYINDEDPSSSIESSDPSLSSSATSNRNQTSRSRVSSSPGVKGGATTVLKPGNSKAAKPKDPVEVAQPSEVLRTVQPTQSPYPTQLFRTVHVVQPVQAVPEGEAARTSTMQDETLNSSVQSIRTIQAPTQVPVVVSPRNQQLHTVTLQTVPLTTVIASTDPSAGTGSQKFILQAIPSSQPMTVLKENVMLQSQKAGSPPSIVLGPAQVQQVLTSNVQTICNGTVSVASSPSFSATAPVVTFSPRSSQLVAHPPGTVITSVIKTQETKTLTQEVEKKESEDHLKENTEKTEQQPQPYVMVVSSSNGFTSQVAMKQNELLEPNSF
# Sequence of HSF1 (Q00613 whole entry): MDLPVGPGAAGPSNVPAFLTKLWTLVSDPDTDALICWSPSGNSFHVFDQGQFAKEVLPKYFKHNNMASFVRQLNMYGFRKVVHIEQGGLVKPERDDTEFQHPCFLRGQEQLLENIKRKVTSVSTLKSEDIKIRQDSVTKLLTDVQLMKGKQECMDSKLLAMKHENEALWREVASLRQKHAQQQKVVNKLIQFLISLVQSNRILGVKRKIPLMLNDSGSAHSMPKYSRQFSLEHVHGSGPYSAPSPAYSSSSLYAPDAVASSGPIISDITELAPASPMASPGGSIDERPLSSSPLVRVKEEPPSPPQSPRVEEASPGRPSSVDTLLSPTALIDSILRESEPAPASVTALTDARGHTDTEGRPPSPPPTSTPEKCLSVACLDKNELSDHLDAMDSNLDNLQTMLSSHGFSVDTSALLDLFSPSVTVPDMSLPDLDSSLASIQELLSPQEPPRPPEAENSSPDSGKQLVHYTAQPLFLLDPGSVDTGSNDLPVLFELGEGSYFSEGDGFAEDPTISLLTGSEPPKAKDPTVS
# Sequence of ETV1 (P50549 whole entry): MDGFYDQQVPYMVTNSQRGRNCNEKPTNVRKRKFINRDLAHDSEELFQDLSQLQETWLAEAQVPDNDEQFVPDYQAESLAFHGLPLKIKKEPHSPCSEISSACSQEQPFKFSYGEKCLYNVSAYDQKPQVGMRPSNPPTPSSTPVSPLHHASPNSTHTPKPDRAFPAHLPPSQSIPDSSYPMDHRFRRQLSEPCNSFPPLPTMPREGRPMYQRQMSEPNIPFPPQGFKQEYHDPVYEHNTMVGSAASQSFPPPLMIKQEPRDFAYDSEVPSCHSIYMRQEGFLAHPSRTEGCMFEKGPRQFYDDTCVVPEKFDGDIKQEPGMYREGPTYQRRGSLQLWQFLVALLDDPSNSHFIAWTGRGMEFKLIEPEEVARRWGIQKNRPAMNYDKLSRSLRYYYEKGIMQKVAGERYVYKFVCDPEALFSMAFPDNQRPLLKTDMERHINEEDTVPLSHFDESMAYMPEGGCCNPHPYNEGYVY
sequence,measurement,setting,value
TGTTAC,binding signal,FLI1,"1.49 fold enrichment (6-mer frequency, TF over GST control)"
same,binding signal,ELK1,"1.55 fold enrichment (6-mer frequency, TF over GST control)"
same,binding signal,GABPA,"1.39 fold enrichment (6-mer frequency, TF over GST control)"
same,binding signal,ERG,"1.49 fold enrichment (6-mer frequency, TF over GST control)"
same,binding signal,ELF1,"1.43 fold enrichment (6-mer frequency, TF over GST control)"
same,binding signal,EHF,"1.53 fold enrichment (6-mer frequency, TF over GST control)"
same,binding signal,SPI1,"1.36 fold enrichment (6-mer frequency, TF over GST control)"
same,binding signal,SPIB,"1.43 fold enrichment (6-mer frequency, TF over GST control)"
same,binding signal,ELK3,"1.53 fold enrichment (6-mer frequency, TF over GST control)"
same,binding signal,FEV,"1.4 fold enrichment (6-mer frequency, TF over GST control)"
same,binding signal,ETV5,"1.47 fold enrichment (6-mer frequency, TF over GST control)"
same,binding signal,HSF1,"1.12 fold enrichment (6-mer frequency, TF over GST control)"
same,binding signal,SPIC,"1.42 fold enrichment (6-mer frequency, TF over GST control)"
same,binding signal,ELF4,"1.47 fold enrichment (6-mer frequency, TF over GST control)"
same,binding signal,ELK4,"1.51 fold enrichment (6-mer frequency, TF over GST control)"
same,binding signal,ETV2,"1.58 fold enrichment (6-mer frequency, TF over GST control)"
same,binding signal,ELF3,"1.39 fold enrichment (6-mer frequency, TF over GST control)"
same,binding signal,CRX,"1.19 fold enrichment (6-mer frequency, TF over GST control)"
same,binding signal,ETV1,"1.4 fold enrichment (6-mer frequency, TF over GST control)"
